In the library only some 11% were active in any assay of this set; here they are far more common.
AMA1-RON2 inh: qHTS for Inhibitors of AMA1-RON; Towards Development of Antimalarial Drug Lead: Primary Screen; Plasmodium falciparum AMA1 (3D7) - RON2 peptide interaction; AlphaScreen AMA1-biotinylated RON2 peptide binding; Potency, µM (top dose mostly 58.2 µM), for inactives: top-dose activity change, negative = inhibition, hits mostly inhibitors; 0.2% of 360,000 active;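 also: 0% = vehicle wells and -100% = peptide control; nearly all actives have a fitted effect of over 45% in size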
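AMA1 (3D7) with his tag at 25 nM final met compounds first, then biotinylated RON2 peptide at 25 nM; detection used donor plus acceptor beads, 10 µg/mL apiece, read by AlphaScreen after 30 min at room temperature.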
HCV inh: qHTS Assay for Inhibitors of Hepatitis C Virus (HCV) | Huh7.5.1 HCVcc-Cre infection, luciferase reporter, 44 h | Potency, µM (top dose mostly 41.8 µM), inactives show top-dose activity change, negative = inhibition, actives largely listed as inhibitors | 3.4% of 340,000 active | AID 651820, 2012
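Cells seeded at 1,000/well and cultured 4 h, then compounds added followed by HCVcc-Cre virus (~0.5 moi). After 44 h further culture, luciferase substrate was added, plates held 15 min at room temperature, and luminescence read for 15 sec.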
AmpC no deterg: qHTS Inhibitors of AmpC Beta-Lactamase (assay without detergent); P00811; AmpC nitrocefin hydrolysis, absorbance 480 nm, 0.0001% Triton; Potency, µM (top dose mostly 57.1 µM), without a hit: at the highest dose activity change, negative = inhibition, usual class: inhibitors; AID 485341, 2010; 0.52% of 330,000 active;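 also: plate controls were no compound for no effect and no enzyme for full effect; nearly all actives have a fitted effect of over 20% in size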
Target sequence (P00811 whole entry, looked up): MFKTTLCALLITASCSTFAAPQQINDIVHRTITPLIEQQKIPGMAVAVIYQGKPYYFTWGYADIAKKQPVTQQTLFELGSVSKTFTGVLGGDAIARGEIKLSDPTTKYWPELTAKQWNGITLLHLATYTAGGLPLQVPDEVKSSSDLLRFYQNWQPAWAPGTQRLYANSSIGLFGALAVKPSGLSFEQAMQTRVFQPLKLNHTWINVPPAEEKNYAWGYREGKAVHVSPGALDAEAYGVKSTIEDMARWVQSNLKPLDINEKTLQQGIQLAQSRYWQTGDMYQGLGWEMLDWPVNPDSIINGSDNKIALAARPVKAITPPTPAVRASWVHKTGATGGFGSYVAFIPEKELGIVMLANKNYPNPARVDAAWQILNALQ
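AmpC (5.3 nM in the dispensed reagent) in 20 mM phosphate pH 7.0 with 0.01% (detergent screen) or 0.0001% Triton X-100 was preincubated with compounds for 15 min at room temperature. Nitrocefin was then added from an 800 uM solution, and hydrolysis was followed at 480 nm.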
AmpC detergent: qHTS Inhibitors of AmpC Beta-Lactamase (assay with detergent) | Potency, µM (top dose mostly 114 µM), for inactives: at the top dose activity change, negative = inhibition, actives largely listed as inhibitors | 0.041% of 370,000 active | AID 485294, 2010 | AmpC hydrolysis of nitrocefin, absorbance 480 nm, 0.01% Triton | P00811;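 also: 0% = no-compound wells and -100% = no-enzyme wells; nearly all actives have a fitted effect of over 25% in size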
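20 mM phosphate pH 7.0 + 0.01% (detergent screen) or 0.0001% Triton X-100; 5.3 nM AmpC reagent; cpd preinc 15 min RT; nitrocefin (800 uM stock) to start; A480 q20 s × 4 min; Activity was normalised to no-enzyme and no-compound control wells.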
Pf growth 48h: Primary qHTS for delayed death inhibitors of the malarial parasite plastid, 48 hour incubation; Potency, µM (titrated, usually from 28.7 µM), inactives show top-dose activity change, negative = inhibition, hits mostly inhibitors; 5.9% of 310,000 active; P. falciparum luciferase growth in erythrocytes, 48 h
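Growth was read as firefly luciferase luminescence after a 48 h, 37 C, 5% CO2 exposure of compounds to reporter-bearing P. falciparum cultures (0.1% parasitemia, 2% hematocrit final) in Albumax-supplemented RPMI 1640.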
Pf growth 96h: Primary qHTS for delayed death inhibitors of the malarial parasite plastid, 96 hour incubation; P. falciparum luciferase reporter growth, 96 h; Potency, µM (top dose mostly 28.7 µM), without a hit: top-dose activity change, negative = inhibition, actives largely listed as inhibitors; 6.9% of 320,000 active
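Readout is luminescence from an integrated firefly luciferase in P. falciparum. Red cells, 2% hematocrit and 0.05% parasitemia final, were cultured with compound through two parasite generations (96 hours) at 37 C, 5% CO2.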
* = called active by the depositor; ? = inconclusive; / = not tested or not shown; [ ] = another dose, or the depositor's remark. Calls follow the shape of the dose curve; as a rule, active = well fitted curve in the direction sought with a large enough effect; inconclusive = small, poorly fitted or top-dose-only effect, or another doubt; inactive = no such curve, though single readings can be large; an effect the other way counts as inactive or inconclusive. Unless noted, % is scaled to controls: 0 for no effect and ±100 for the full control effect; potency is read from the fitted curve at half-maximal effect.

SMILES | AMA1-RON2 inh | HCV inh | AmpC no deterg | AmpC detergent | Pf growth 48h | Pf growth 96h
CCOc1ccc(NC(=O)c2cc(S(=O)(=O)N3CCC(C)CC3)cn2C)cc1 | / | / | / | 15% | / | /
CCOc1ccc(NC(=O)CCCn2nc(C)c3c(C)n(-c4ccccc4)nc3c2=O)cc1 | -3% | -11% | 24% | 6% | ? | 12µM*
CC(=O)NCCNC(=O)c1ccc(CSc2ccc(Cl)cc2)cc1 | -11% | 7% | 4% | -2% | 228% | 239%
COc1cc(C(CCN2CCCC2)c2c(OC)cc(OC)c3c(-c4ccccc4)cc(=O)oc23)cc(OC)c1OC (configuration not stated) | -10% | -21% | 242% | 2% | 2.3µM* | 1.9µM*
C(=N\n1c2ccccc2c2ccccc21)/c1ccccc1 | -24% | ? | -19% | -2% | 45% | -6%
CCCCC1C(=O)N(c2ccccc2)N(c2ccccc2)C1=O | -5% | -1%[8.37 µM] | -53% | -7% | ? | 3.3µM*
Oc1ccc(/C=N\Nc2nncc(-c3ccccc3)n2)cc1 | 91% | ? | 5% | -4% | ? | 2.3µM*
Fc1ccccc1Cn1c(-c2ccccc2)nc2ccccc21 | / | / | / | 17% | / | /
COc1ccccc1N1CCN(CC(=O)c2c(C)[nH]c3cc(C)ccc23)CC1 | -8% | 3% | 0% | ? | 13µM* | 20%
CNCC(C)COc1ccccc1OCc1ccccc1 (configuration not stated) | -2% | -6% | 20% | ? | ? | 12µM*
COc1ccc(CN(C(=O)c2snc(C(N)=O)c2N)C(C)C(=O)NCc2ccc(F)cc2)cc1 (configuration not stated) | -8% | ? | 12% | 2% | ? | ?
OC1CCN(c2c3c(nc4cc(-c5ccc(Cl)cc5)nn24)CCC3)CC1 | 9% | ? | -17% | 1% | -20% | 49%
CCN(CC)CCC(=O)Nc1ccc2c(c1)N(C(=O)CN(CC)CC)c1ccccc1CC2 | -9% | ? | 1% | -12% | 10µM* | ?
COc1ccc(S(=O)(=O)N2CCOCC2)cc1NC(=O)CN1CCCC1 | 23% | -9% | -19% | -7% | 33% | 43%
CCOc1ccc2c(c1)c(N=NC(N)=S)c(O)n2C | 58% | 1% | -17% | -4% | 9.3µM* | 5.2µM*
COc1cc(CNCCSc2nnnn2C)cc(Br)c1OCc1ccc(F)cc1 | -5% | 10µM* | 194% | -6% | ? | /
CCS(=O)(=O)c1nc2ccccc2n1Cc1ccccc1Cl | -2% | ? | 19% | ? | ? | 10µM*
CN(C)CCN1C(=O)c2oc3ccccc3c(=O)c2C1c1cccc(Br)c1 (configuration not stated) | -5% | 14% | 7% | -11% | ? | ?
Cc1cc(OCC(=O)Nc2sc3c(c2C(N)=O)CCCC3)ccc1C(C)C | / | / | / | 20% | / | /
CC(=O)c1cccc(NC(=O)CN2C(=O)COc3ccc(S(=O)(=O)N4CCOCC4)cc32)c1 | -5% | ? | -17% | 5% | ? | 12µM*

Compound activity (PubChem BioAssay)
